Laboratory results reported in the supplement of paper PMC12350171.
Structures can show the parent of a compound that is named as a salt. Values without a mark were called inactive.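 The calls were made as follows: active = AUC significantly below DMSO controls by Student t-fit with adjusted P under 0.01; inactive = not significantly reduced.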

What follows are molecules tested on Haemophilus parainfluenzae (assay: growth AUC normalised to DMSO control (fraction of control); higher = less growth inhibition, active = hit call of the paper). Conditions: 20 µM.
Outline: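 For the AUC endpoint, growth curves were integrated by the trapezoidal rule up to the exponential-to-stationary transition and normalised to DMSO controls on the same plate. The curves came from OD578 readings taken hourly for 24 h, in three biological replicates. Pathogens had been passaged anaerobically twice and inoculated at an OD578 of 0.01 into pre-reduced mGAM plates carrying 20 μM compound and 1% DMSO, sealed with breathable membranes. Medium for Haemophilus parainfluenzae also contained hemin and NAD.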

Q: For `CC(=O)OCC1=C(C(=O)O)N2C(=O)[C@@H](NC(=O)Cc3cccs3)[C@H]2SC1` [Cephalothin sodium salt], which “growth AUC normalised to DMSO control” value is on record?
A: 0.0326 (active)

Q: Which “growth AUC normalised to DMSO control” value does the source give for `CN[C@H]1CC[C@@H](c2ccc(Cl)c(Cl)c2)c2ccccc21` [Sertraline] here?
A: 0.929

Q: How did the “growth AUC normalised to DMSO control” value turn out when `CNCCC=C1c2ccccc2C=Cc2ccccc21` [Norcyclobenzaprine] was run?
A: 0.91

Q: For `CC=C(C)C(=O)OC1C(OC(C)=O)C2(CO)C(O)CC3(C)C(=CCC4C5(C)CCC(OC6OC(C(=O)O)C(OC7OC(CO)C(O)C(O)C7O)C(O)C6OC6OC(CO)C(O)C(O)C6O)C(C)(CO)C5CCC43C)C2CC1(C)C` (stereo not drawn) [Beta-Escin], which “growth AUC normalised to DMSO control” value is on record?
A: 1.01

Q: With `Nc1nc2n[nH]nc2c(=O)[nH]1` [Azaguanine-8] as the molecule, how does the “growth AUC normalised to DMSO control” value read?
A: 0.992

Q: `CC(C)(C)NC(=O)[C@H]1CC[C@H]2[C@@H]3CC[C@H]4NC(=O)C=C[C@]4(C)[C@H]3CC[C@]12C` [Finasteride] was tested. Which “growth AUC normalised to DMSO control” value did it give?
A: 1.06

Q: `CC(=O)N[C@@H](CC(C)C)C(=O)O` [N-Acetyl-L-leucine] was tested. Which “growth AUC normalised to DMSO control” value did it give?
A: 1.02

Q: With `CN1CCCN=C1/C=C/c1cccs1` [Pyrantel tartrate] as the molecule, how does the “growth AUC normalised to DMSO control” value read?
A: 0.978

Q: Which “growth AUC normalised to DMSO control” value does the source give for `CCN(CCCCOC(=O)c1ccc(OC)c(OC)c1)C(C)Cc1ccc(OC)cc1` (centres undefined) [Mebeverine hydrochloride] here?
A: 1.03

Q: With `C1CCC(C(CC2CCCCN2)C2CCCCC2)CC1` (centres undefined) [Perhexiline maleate] as the molecule, how does the “growth AUC normalised to DMSO control” value read?
A: 0.977

Q: Which “growth AUC normalised to DMSO control” value does the source give for `COC(=O)[C@H]1[C@H]2C[C@@H]3c4[nH]c5cc(OC)ccc5c4CCN3C[C@H]2C[C@@H](OC(=O)c2cc(OC)c(OC)c(OC)c2)[C@@H]1OC` [Reserpine] here?
A: 1.07

Q: With `COC(=O)C1=C(C)NC(C)=C(C(=O)OC)C1c1ccccc1[N+](=O)[O-]` [Nifedipine] as the molecule, how does the “growth AUC normalised to DMSO control” value read?
A: 0.998

Q: For `Cc1cnc(NC(=O)C2=C(O)c3ccccc3S(=O)(=O)N2C)s1` [Meloxicam], which “growth AUC normalised to DMSO control” value is on record?
A: 0.968

Q: Which “growth AUC normalised to DMSO control” value does the source give for `O=C(O)c1ccccc1OP(=O)(O)O` [Fosfosal] here?
A: 0.998

Q: `c1ccc(-c2ccc(C(c3ccccc3)n3ccnc3)cc2)cc1` (centres undefined) [Bifonazole] was tested. Which “growth AUC normalised to DMSO control” value did it give?
A: 0.998

Q: `CN1CCCC(CC2c3ccccc3Sc3ccccc32)C1` (centres undefined) [Metixene hydrochloride] was tested. Which “growth AUC normalised to DMSO control” value did it give?
A: 0.999

Q: For `Cc1ccc(/C(=C\CN2CCCC2)c2ccccn2)cc1` [Triprolidine hydrochloride], which “growth AUC normalised to DMSO control” value is on record?
A: 0.961

Q: Which “growth AUC normalised to DMSO control” value does the source give for `c1ccc2[nH]c(-c3cscn3)nc2c1` [Tiabendazole] here?
A: 1.06

Q: Which “growth AUC normalised to DMSO control” value does the source give for `Cc1ncc(C[n+]2csc(CCO)c2C)c(N)n1` [Thiamine hydrochloride] here?
A: 0.964

Q: Which “growth AUC normalised to DMSO control” value does the source give for `CCCNCC(O)COc1ccccc1C(=O)CCc1ccccc1` (centres undefined) [Propafenone hydrochloride] here?
A: 1.01

Q: `C[C@]12C[C@H](O)[C@H]3[C@@H](CCC4=CC(=O)CC[C@@]43C)[C@@H]1CC[C@@H]2C(=O)CO` [Corticosterone] was tested. Which “growth AUC normalised to DMSO control” value did it give?
A: 0.962

Q: With `CC1CCc2cc(F)cc3c(=O)c(C(=O)O)cn1c23` (centres undefined) [Flumequine] as the molecule, how does the “growth AUC normalised to DMSO control” value read?
A: 0.066 (active)

Q: For `CC[C@H](C)C(=O)O[C@H]1C[C@H](O)C=C2C=C[C@H](C)[C@H](CC[C@@H](O)C[C@@H](O)CC(=O)O)[C@H]21` [Pravastatin], which “growth AUC normalised to DMSO control” value is on record?
A: 1.09

Q: With `C[C@]12CC[C@H]3[C@@H](CCC4=CC(=O)CC[C@@]43C)[C@@H]1CC[C@@H]2C(=O)CO` [Deoxycorticosterone] as the molecule, how does the “growth AUC normalised to DMSO control” value read?
A: 1.04

Q: Which “growth AUC normalised to DMSO control” value does the source give for `O=S(=O)(O)c1cc(O)ccc1O` [Ethamsylate diethylammonium salt] here?
A: 0.98

Q: With `CCCCC1C(=O)N(c2ccccc2)N(c2ccccc2)C1=O` [Phenylbutazone] as the molecule, how does the “growth AUC normalised to DMSO control” value read?
A: 1.02

Q: For `O=c1n(CCCN2CCN(c3cccc(Cl)c3)CC2)nc2ccccn12` [Trazodone hydrochloride], which “growth AUC normalised to DMSO control” value is on record?
A: 0.98

Q: Which “growth AUC normalised to DMSO control” value does the source give for `CCN(CC)CCOC(=O)C(Cc1cccc2ccccc12)CC1CCCO1` (centres undefined) [Nafronyl oxalate] here?
A: 1.28

Q: For `O=C(C1CCCCC1)N1CC(=O)N2CCc3ccccc3C2C1` (centres undefined) [Praziquantel], which “growth AUC normalised to DMSO control” value is on record?
A: 1.04

Q: Which “growth AUC normalised to DMSO control” value does the source give for `Fc1ccc([C@@H]2CCNC[C@H]2COc2ccc3c(c2)OCO3)cc1` [Paroxetine hydrochloride] here?
A: 0.998

Q: How did the “growth AUC normalised to DMSO control” value turn out when `C#CCN(C)Cc1ccccc1` [Pargyline hydrochloride] was run?
A: 0.979

Q: Which “growth AUC normalised to DMSO control” value does the source give for `CC[N+](CC)(CC)CCOc1cccc(OCC[N+](CC)(CC)CC)c1OCC[N+](CC)(CC)CC` [Gallamine triethiodide] here?
A: 1.09

Q: How did the “growth AUC normalised to DMSO control” value turn out when `O=C(Nc1ccccc1)OCC(CN1CCCCC1)OC(=O)Nc1ccccc1` (centres undefined) [Diperodon hydrochloride] was run?
A: 1.02

Q: How did the “growth AUC normalised to DMSO control” value turn out when `CC(C)(C)NCC(O)c1cc(O)cc(O)c1` (centres undefined) [Terbutaline hemisulfate] was run?
A: 1.06

Q: For `CNC(C)CCC=C(C)C` (centres undefined) [Isometheptene mucate], which “growth AUC normalised to DMSO control” value is on record?
A: 0.97

Q: `COc1cc(-c2ccc(=O)[nH]n2)ccc1OC(F)F` [Zardaverine] was tested. Which “growth AUC normalised to DMSO control” value did it give?
A: 1.02

Q: Which “growth AUC normalised to DMSO control” value does the source give for `CCCN(CCC)C(=O)C(CCC(=O)O)NC(=O)c1ccccc1` (centres undefined) [Proglumide] here?
A: 1.03

Q: `c1ccc(C2CN3CCSC3=N2)cc1` (centres undefined) [Tetramisole hydrochloride] was tested. Which “growth AUC normalised to DMSO control” value did it give?
A: 0.997

Q: For `CN(C)CCCN1c2ccccc2Sc2ccccc21` [Promazine hydrochloride], which “growth AUC normalised to DMSO control” value is on record?
A: 0.841
